Bioassay records (PubChem)
FBPA Giardia inh: inhibitors of Giardia lamblia fructose-1,6-bisphosphate aldolase; A8B2U2; Potency, µM (titrated, usually from 59.6 µM), for inactives: at the highest dose activity, negative = inhibition, actives largely listed as inhibitors; 290,000 compounds, 0.71% hits; AID 2451; purified Giardia FBPA; further: on the % scale 0 is the no-effect control and ±100 the full control effect; nearly all actives have a fitted effect of over 55% in size
Target sequence (A8B2U2 whole entry, looked up): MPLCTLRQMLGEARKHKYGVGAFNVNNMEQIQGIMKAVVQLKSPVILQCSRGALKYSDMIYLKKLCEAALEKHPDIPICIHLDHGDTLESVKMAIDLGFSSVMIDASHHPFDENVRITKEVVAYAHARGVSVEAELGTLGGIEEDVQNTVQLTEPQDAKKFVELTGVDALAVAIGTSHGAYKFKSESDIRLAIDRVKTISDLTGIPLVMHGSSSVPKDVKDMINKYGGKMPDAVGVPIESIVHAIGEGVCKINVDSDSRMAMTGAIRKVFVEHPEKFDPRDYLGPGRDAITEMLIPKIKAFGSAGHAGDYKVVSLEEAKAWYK
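40 nM FBPA preincubated 10 min at RT with compound (up to 57.5 uM final), then substrate plus GAPDH/TPI/NAD/arsenate coupling and diaphorase/resazurin added. Fluorescence read after 20 min at RT, 525/598 nm.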
Sm TGR block: S. mansoni TGR enzyme inhibition; Q962Y6; purified TGR, DTNB reduction, TNB absorbance 405 nm; Potency, µM (doses to about 114 µM), inactives show at the top dose activity change, negative = inhibition, usual class: inhibitors; 360,000 compounds, 3% hits; further: on the % scale 0 is the no-effect control and ±100 the full control effect; nearly all actives have a fitted effect of over 60% in size
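Kinetic colorimetric format: TGR-catalysed, NADPH-driven DTNB reduction monitored via TNB absorbance. Enzyme dispensed at 20 nM; compound exposure 15 min at room temperature before reaction start.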
NS1 function inh: inhibitors of influenza NS1 protein function; Potency, µM (highest dose often 46.1 µM), for the others: top-dose activity, positive = more growth; 270,000 compounds, 0.4% hits; AID 2326; calls by dose curve; further: actives are rising curves; nearly all actives have a fitted effect of over 50% in size
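Read-out: OD600 growth recovery of NS1-expressing budding yeast. Cells grown overnight at 30C in -URA glucose medium, washed, resuspended and diluted 1:100 in 2% galactose assay medium, pH 6.0. Same strain lacking NS1 served as positive control.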
LmPK inhibitor: LmPK (Leishmania mexicana) enzyme inhibition. purified LmPK, Kinase-Glo ATP luminescence, 1 h. Potency, µM (series often up to 57.5 µM), inactives show top-dose activity change, negative = inhibition, usual class: inhibitors. Q27686. AID 1721. 290,000 compounds, 0.37% hits; further: on the % scale 0 is the no-effect control and ±100 the full control effect
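Pyruvate kinase activity monitored as ATP production (luciferase luminescence). Conditions: 0.1 nM enzyme, 0.5 mM PEP, 0.1 mM ADP, 1 h, RT; normalized against uninhibited and no-enzyme wells.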
RE007 growth inh: less growth of the S. pombe RE007 Vpr strain; Potency, µM (series often up to 92.2 µM), without a hit: at the highest dose activity change, negative = less growth, usual class: inhibitors; 360,000 compounds, 0.21% hits; S. pombe RE007 Vpr strain, BacTiter-Glo ATP luminescence, 24 h; AID 651644; active means well fitted falling curve with a large enough effect; inconclusive means small, poorly fitted or top-dose-only effect; inactive means no such curve, though single readings can be large or run the other way; further: on the % scale 0 is the no-effect control and ±100 the full control effect; nearly all actives have a fitted effect of over 50% in size
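Fission yeast strain RE007, carrying one chromosomally integrated HIV-1 vpr copy, was seeded at OD 0.01 in PMG+AL medium with 23 nL pinned compound. After 24 h at 30 °C and 99% humidity, viability was read by BacTiter-Glo luminescence.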
TbPYK inhibitor: inhibitors of Trypanosoma brucei pyruvate kinase; Q57TT1; 410,000 compounds, 0.12% hits; Potency, µM (highest dose often 76.8 µM), inactives show top-dose activity, negative = inhibition, usual class: inhibitors; TbPYK enzyme, Kinase-Glo Plus ATP luminescence, 45 min; further: on the % scale 0 is the no-effect control and ±100 the full control effect; nearly all actives have a fitted effect of over 50% in size
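Luminescence from Kinase-Glo Plus, added after a 45-minute room-temperature reaction, served as the end-point read-out. The enzyme and substrate were preincubated with compound before ADP (130 uM final) initiated turnover. Concentration-effect curves came from normalized qHTS data.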
An asterisk follows results filed as active; ? = inconclusive; . = not tested or not shown. Compounds with a hit are over-represented: about 3.5% of the library has one in this group of screens. Unless noted, the call rests on the fitted dose curve; in most records, active means well fitted curve in the direction sought with a large enough effect; inconclusive means small, poorly fitted or top-dose-only effect, or another doubt; inactive means no such curve, though single readings can be large; an effect the other way counts as inactive or inconclusive. Potency means the concentration at half of the fitted maximal effect.

SMILES	FBPA Giardia inh	Sm TGR block	NS1 function inh	LmPK inhibitor	RE007 growth inh	TbPYK inhibitor
O=C(/C=C/c1ccco1)Nc1ccc(C(=O)N2CCOCC2)cc1	1%	13µM*	9%	-7%	-10%	-20%
O=S(=O)(Cc1ccccc1Cl)Nc1ccccn1	3%	25µM*	0%	-6%	11%	4%
COc1ccccc1NC(=O)c1sc2nc(-c3ccco3)ccc2c1N	-1%	?	-32%	4%	9%	-6%
Cc1ccc(-c2nc(S(=O)(=O)c3ccc(Cl)cc3)c(N3CCCCC3)o2)cc1	.	3%	.	.	.	8%
NCCCC(O)(P(=O)(O)O)P(=O)(O)O	0%	.	.	.	.	2%
CC(=O)Oc1oc(-c2ccccc2)nc1/C=N/c1ccccn1	5%	28µM*	-38%	?	4%	4%
Cc1ccc(C)c(C(C)NC(=O)CC#N)c1 (stereo not drawn)	0%	.	3%	3%	6%	-1%
CC(=O)c1ccc(NC(=O)c2ccc(-c3nc(COc4ccc(C)cc4)c(C)o3)cc2)cc1	.	11%	.	.	.	-5%
CCc1ccc(C2=NN(C(C)=O)C(c3ccco3)C2)cc1 (stereo not drawn)	3%	-17%	-5%	16µM*	-21%	-5%
COc1cccc(NC(=O)CN(C)C(C)C(=O)N2CCCCC2)c1 (stereo not drawn)	.	.	.	.	6%	0%
COc1ccc(NC(=O)c2cnc(N3CCCCC3)c3ccccc23)cc1Cl	.	8%	.	.	.	-1%
CC(C)[C@H](NC(=O)[C@@H]1CSC2c3ccccc3C(=O)N21)C(=O)NCc1ccncc1 (stereo partly drawn)	1%	-11%	2%	2%	-11%	11%
O=C(/C=C/c1ccco1)Oc1cc(Br)cc(/C=N/NC(=O)c2ccccc2O)c1	-8%	-6%	18%	6%	-28%	2%
COC(=O)CN1C(=O)C2(C(C#N)=C(N)Oc3n[nH]c(-c4cccs4)c32)c2ccccc21 (stereo not drawn)	?	50µM*	-1%	1%	-4%	-5%
COc1ccc(NC(=O)CSc2nc(-c3ccco3)nc3cc(=O)[nH]n23)cc1	.	10µM*	.	.	.	0%
O=C(NC(=S)Nc1ccc(S(=O)(=O)NC2CCCCC2)cc1)c1cccs1	-4%	50µM*	14%	9%	0%	-3%
CCCN(CC(=O)Nc1ccccc1C)C(=O)CCl	-4%	14µM*	.	1%	1%	4%
O=C(Nc1ccc2c(c1)OCO2)c1ccccc1	2%	2%	7%	3%	-15%	0%
Cc1ccc(NC(=O)CSc2nc(-c3ccco3)nc3cc(=O)[nH]n23)cc1C	.	22µM*	.	.	.	-4%
O=C1c2ccccc2C(=O)N1SC1CCCCC1	-1%	45µM*	-71%	32%	45µM*	?
Cc1ccc2[nH]c(=O)c(C(c3nnnn3CC3CCCO3)N3CCc4ccccc4C3)cc2c1 (stereo not drawn)	?	25µM*	3%	0%	4%	-24%
Cc1ccc(CNC(=O)CS(=O)Cc2nc(-c3ccccc3C)oc2C)cc1 (stereo not drawn)	6%	45µM*	-5%	0%	-3%	-11%
O=C(Nc1ccccc1C(=O)O)c1cccc(NC(=O)c2ccccc2Cl)c1	-6%	0%	2%	31%	-13%	7%
Nc1c(C(=O)Nc2ccccc2)sc2nc(-c3ccco3)ccc12	0%	1µM*	4%	-1%	-5%	-5%
CCOC(=O)c1ccc(NC(=O)CC2Sc3ncnn3C2=O)cc1 (stereo not drawn)	?	1.6µM*	-111%	5%	32µM*	-20%
O=C(CCl)NC(=O)NC12CC3CC(CC(C3)C1)C2	-13%	8.9µM*	-67%	-5%	34%	0%
O=C(CS(=O)(=O)c1ccccc1)c1ccc2c(c1)OCCO2	1%	?	6%	13µM*	17%	6%
Cc1[nH]nc2c1C(Cc1ccccc1)C(C#N)=C(N)O2 (stereo not drawn)	9%	20µM*	0%	1%	5%	-1%
